Records with an inconclusive call do not appear. A number with no mark means an inactive call. Activity calls are given as the source filed them. Calls follow the shape of the dose curve; as a rule, active = well fitted cell-killing curve with a large enough effect; inconclusive = small, poorly fitted or top-dose-only effect, or effect the other way; inactive = flat fitted curve, though single readings scatter. Where a SMILES comes first, the peptide text is derived from it. [ ]: non-standard residue; d: D form.
% is scaled to controls: 0 for no effect and ±100 for the full control effect; potency is read from the fitted curve at half-maximal effect.

For this experiment, the system named is Es-2. The experiment in a line: Primary qHTS to identify gynecologic anti-cancer compounds using libraries of approved drugs and bioactive compounds (AID 1345084). Also: nearly all actives have a fitted effect of over 55% in size. To be noted: Gynecologic cancer cell panel viability, ATPlite luminescence, 48 h; series mostly up to 57.5 µM; activity change, negative = cytotoxicity: at the top concentration. Summed up: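 Cell viability after 48 h drug treatment, ATPlite luminescence readout; five doses.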
A general note: qHTS replaces the single test concentration by a dilution series.
Turning to `CN1Cc2c(N)cccc2C(c2ccccc2)C1` (stereo not drawn), the “activity change, negative = cytotoxicity” value is -6.59%.
The same measure, in the same setting: the result for `C(#Cc1cccc(CN2CCOCC2)c1)CCN1CCCCC1` reads 0.356%; that for `C/C=C(\C)C(=O)O[C@H]1[C@H](O)[C@]2(COC(C)=O)[C@H](O)C[C@]3(C)C(=CCC4[C@@]5(C)CC[C@H](O[C@@H]6O[C@H](C(=O)O)[C@@H](O[C@@H]7O[C@H](CO)[C@@H](O)[C@H](O)[C@H]7O)[C@H](O)[C@H]6O[C@@H]6O[C@H](CO)[C@@H](O)[C@H](O)[C@H]6O)[C@](C)(CO)C5CC[C@]43C)[C@@H]2CC1(C)C` (stereo partly drawn), 5.46% [at 11.6 µM].
For `C[C@]12C=CC(=O)C=C1CC[C@@H]1[C@@H]2[C@@H](O)C[C@@]2(C)[C@H]1CC[C@]2(O)C(=O)COC(=O)CCC(=O)O`, the “activity change, negative = cytotoxicity” value was 0.871%.
Still for that read-out and setting: the result for `CC1=C2[C@@H]([C@H](C)CC[C@H]2/C=C(\C)C(=O)O)[C@H](O)C1` reads -2.48%; that for `CC(=O)c1c(C)cc(O[C@@H]2O[C@H](CO)[C@@H](O)[C@H](O)[C@H]2O)cc1O`, 4.77% [at 38.5 µM].
For the compound `OC[C@H]1O[C@@H](OCCc2ccc(O)cc2)[C@H](O)[C@@H](O)[C@@H]1O`, the “activity change, negative = cytotoxicity” value is 1.65%.
Turning to `C[C@@H]1C[C@H]2[C@@H]3CCC4=CC(=O)C=C[C@]4(C)[C@@]3(F)[C@@H](O)C[C@]2(C)[C@@]1(O)C(=O)COP(=O)(O)O`, the “activity change, negative = cytotoxicity” value is 2.89%.
Still for that read-out and setting: the result for `CC(=O)N1CCN(NC(=O)c2ccc(F)cc2)CC1` reads 5.87%; that for `NC(Cc1c[nH]c2ccccc12)C(=O)NC(CCC(=O)O)C(=O)O` (stereo not drawn), 3.51%.
For `CC[C@H](/C=C/[C@@H](C)[C@H]1CC[C@H]2[C@@H]3CC=C4C[C@@H](O)CC[C@]4(C)[C@H]3CC[C@]12C)C(C)C`, the activity change, negative = cytotoxicity was 0.911% [at 6.55 µM].
The same measure, in the same setting: the result for `CCOc1ccc(C(Nc2ccccn2)c2ccc3ccc(C)nc3c2O)cc1C` (stereo not drawn) reads 12%; that for `COc1cc(C2Oc3c(OC)cc(/C=C/C(=O)OC[C@H]4O[C@@H](OC(C)(C)C(=O)O)[C@H](O)[C@@H](O)[C@@H]4O)cc3C2CO)ccc1O` (stereo partly drawn), -3.08% [at 25.3 µM].
On the same count and under the same terms, the result for `COC1=CC(=O)C[C@@H](C)[C@]12Oc1cc(OC)cc(OC)c1C2=O` reads -0.255% [at 38.5 µM].
With `COc1c(C)c(OCC=C(C)C)cc2c1C(=O)NC2=O`, the “activity change, negative = cytotoxicity” value is -6.08%.
Turning to `C[C@]12CCC(=O)C=C1[C@@H](O)C[C@@H]1[C@@H]2[C@@H](O)C[C@@]2(C)[C@H]1CC[C@]2(O)C(=O)CO`, the “activity change, negative = cytotoxicity” value is 4.77%.
Turning to `Cn1c(=O)cc(N2CCCC(N)C2)n(Cc2ccccc2C#N)c1=O` (stereo not drawn), the “activity change, negative = cytotoxicity” value was -0.61%.
On to `CC(=O)O[C@H]1C[C@@H]2[C@]3(CC[C@]4(C)[C@@H](C5(C)CCC(C(C)(C)O)O5)[C@@H](O)C[C@@]24C)C[C@@]32CC[C@H](O[C@@H]3OC[C@@H](O)[C@H](O)[C@H]3O)C(C)(C)[C@H]12` (stereo partly drawn), for which the “activity change, negative = cytotoxicity” value is -2.27% [at 25.3 µM].
Same read-out and setting: the result for `COc1cc(C[C@H]2COC(=O)[C@@H]2Cc2ccc(O)c(OC)c2)ccc1O` reads 9.06% [at 38.5 µM]; that for `CCC(=O)NS(=O)(=O)c1ccc(-c2c(-c3ccccc3)noc2C)cc1`, -0.645%.
In the case of `C=CC(C)(O)CO[C@@H]1O[C@H](CO)[C@@H](O)[C@H](O)[C@H]1O` (stereo partly drawn), the “activity change, negative = cytotoxicity” value is 3.72%.
On the same count and under the same terms, the result for `Clc1ccc(CN[C@H]2CCN(c3ncc(Br)cn3)C2)c(Cl)c1` reads 15%.
Consider `CC(C)C(=O)c1cn(CC(=O)COc2ccc(Oc3ccccc3)cc2)c2ccc(C(=O)O)cc12`, for which the “activity change, negative = cytotoxicity” value is 5.59%.
Still for that read-out and setting: the result for `CC(C)C1=CC2=CCC3[C@](C)(CCC[C@@]3(C)C(=O)O)C2CC1O` (stereo partly drawn) reads -2% [at 38.5 µM]; that for `CC[C@H]1OC(=O)C[C@@H](O)[C@H](C)[C@@H](O[C@@H]2O[C@H](C)[C@@H](O)[C@H](N(C)C)[C@H]2O)[C@@H](CCN2C[C@H](C)C[C@H](C)C2)C[C@@H](C)C(=O)/C=C/C(C)=C/[C@@H]1CO[C@@H]1O[C@H](C)[C@@H](O)[C@@H](OC)[C@H]1OC`, 9.78%.
In the case of `CC(C)NC[C@H](O)COc1ccc(CCOCC2CC2)cc1`, the “activity change, negative = cytotoxicity” value was -12%.
As for `CC(=O)OC(C)OC(=O)C(C)c1ccc(-c2ccccc2)c(F)c1` (stereo not drawn), the “activity change, negative = cytotoxicity” value was -1.55%.
`C=C1C(=O)O[C@H]2[C@H]1[C@@H](OC(=O)C(C)CO)C[C@@]1(C)[C@H](O)CCC(=O)[C@H]21` (stereo partly drawn): the “activity change, negative = cytotoxicity” value was 1.94% [at 38.5 µM].
Still for that read-out and setting: the result for `CCC(C)(O)C(O)C(=O)OCc1ccc(O[C@@H]2O[C@H](CO)[C@@H](O)[C@H](O)[C@H]2O)c(OC)c1` (stereo partly drawn) reads 9.7% [at 25.3 µM].
With `NS(=O)(=O)OC[C@@H]1C[C@@H](n2ccc3c(N[C@H]4CCc5ccccc54)ncnc32)C[C@@H]1O`, the Potency is 3.16 µM (active).
Take `COc1ccc(C[C@H](N)C(=O)N[C@H]2[C@@H](O)[C@H](n3cnc4c(N(C)C)ncnc43)O[C@@H]2CO)cc1`: the Potency is 3.16 µM (active).
`C[C@H](NCc1ccc(OCc2ccccc2F)cc1)C(N)=O`: the “activity change, negative = cytotoxicity” value is 3.56%.
On the same count and under the same terms, the result for `CC(=O)N[C@H](Cc1ccc(O)cc1)C(=O)N[C@H](CCCN=C(N)N)C(=O)N[C@H](Cc1ccccc1)C(N)=O` (Ac-[dY]-[dR]-[dF]-NH2) reads -1.44%.
On to `Nc1ncnc2c1ncn2[C@H]1CCCO1`, for which the “activity change, negative = cytotoxicity” value was 4.03%.
With `CCC(=O)O[C@]1(C(=O)CCl)[C@@H](C)C[C@H]2[C@@H]3C[C@H](F)C4=CC(=O)C=C[C@]4(C)[C@@]3(F)[C@@H](O)C[C@@]21C`, the “activity change, negative = cytotoxicity” value is 3.32%.
As to `CCOc1ccc(-c2ccc(Cn3c(CC(C)(C)C(=O)O)c(SC(C)(C)C)c4cc(OCc5ccc(C)cn5)ccc43)cc2)cn1`, the Potency entry was “inactive”.
As for `CC1OC(OC2C(CO)OC(OCC3OC(OC(=O)C45CCC(C)(C)CC4C4=CCC6C7(C)CCC(OC8OC(C(=O)O)C(O)C(OC9OC(CO)C(O)C(O)C9O)C8O)C(C)(C)C7CCC6(C)C4(C)CC5)C(O)C(O)C3O)C(O)C2O)C(O)C(O)C1O` (stereo not drawn), the activity change, negative = cytotoxicity is 5.55% [at 6.55 µM].
On the same count and under the same terms, the result for `CC1CCC2(C)C(CC(O)C(O)C23CO3)C1(C)CCC1=CC(=O)OC1O` (stereo not drawn) reads 2.63% [at 38.5 µM].

The record behind these values is PubChem BioAssay (NCATS).
